Results on 60 molecules are retold here after PubChem BioAssay AID2314 (National Center for Advancing Translational Sciences (NCATS), 2010).

The whole screen tested about 300,000 compounds, of which about 37,000 (12%) were called active. Cut-off read from the data, not from the text of the source: active = max response mostly above about 13% (no sharp cut-off); inactive = mostly below about 14%. This excerpt belongs to a sample that is enriched for actives.

This assay in a line: Cycloheximide Counterscreen for Small Molecule Inhibitors of Shiga Toxin. Note: read at 38.3 µM for the half of the compounds with a filed dose; 0% is about no effect. As to conditions: cell reporter, cycloheximide protein synthesis inhibition counterscreen; stronger effect = higher value. A general note: Counterscreens check selectivity or assay interference.
`CCOc1ccc2[nH]c3nc(SCC(=O)NC4CCCC4)nnc3c2c1`: the max response is -2.15% (inactive).
For `Nc1nc(Nc2ccccc2F)nc(NC2CCCCC2)c1[N+](=O)[O-]`, the max response is -1.02% (inactive).
For the molecule `Cc1ccc(C(=O)NNc2ncnc3ccccc23)cc1`, the max response is 37.5% (active).
Consider `COc1cccc(CNS(=O)(=O)c2ccc3c(c2)CC(C)N3C(C)=O)c1` (stereo not given), for which the max response is 4.58% (inactive).
`COC(=O)/C(=C\Nc1ccccc1)NC(=O)c1ccc(Cl)cc1Cl`: the max response is 16.3% (inactive).
The result for `Cc1ccc(C(=O)Nc2sc(Cc3ccc4c(c3)OCO4)c(C)c2C(N)=O)cc1` reads -4.2% (inactive); that for `Cc1cc(NC(=O)CCC(=O)N(Cc2ccccc2)C(C(=O)NC2CCCC2)c2ccc(C)o2)no1` (stereo not given), -2.01% (inactive).
Under `NC(=O)c1ccccc1N=Cc1ccc2ccccc2c1` stands 38.3% (active); under `CCC(C)(C)NC(=O)C(c1ccc(O)cc1)N(Cc1ccco1)C(=O)CCC(=O)Nc1ccccn1` (stereo not given), 13.8% (inactive).
On to `CC(=O)Nc1ccc(NS(=O)(=O)c2ccc3c(c2)NC(=O)CC(=O)N3)cc1`, for which the max response is -2.79% (inactive).
For the molecule `CCN(CC)CCn1cnc2c1c(=O)[nH]c(=O)n2Cc1ccccc1`, the max response is -9.18% (inactive).
Consider `OC(c1nc2ccc(F)cc2[nH]1)C(O)c1nc2ccc(F)cc2[nH]1` (stereo not given), for which the max response was -0.936% (inactive).
The result for `CCOc1cc(-c2noc(CCC(=O)N3CCOCC3)n2)ccc1OC` reads -0.629% (inactive); that for `O=c1[nH]c(CN2CCOCC2)nc2cc(Cl)ccc12`, 13% (active); that for `Cc1ccccc1NC(=O)CCNS(=O)(=O)c1ccc2[nH]c(=O)oc2c1`, -2.26% (inactive).
The result for `Cc1cc(N=Nc2ccc3ccccc3c2)ccc1O` reads 46.6% (active).
For the molecule `CC1C(=O)Nc2ccccc2N1C(=O)c1c(F)cccc1F` (stereo not given), the max response was -2.05% (inactive).
The result for `COc1ccc(OCc2n[nH]c(=S)n2N)cc1` reads 5.41% (inactive); that for `O=c1[nH]c(/C=C\c2cccc(C(F)(F)F)c2)nc(O)c1[N+](=O)[O-]`, -0.44% (inactive); that for `N#Cc1ccc(C2N=C(c3ccccc3)NO2)cc1` (stereo not given), 50.7% (active).
As for `COc1ccc(OC)c(NC(=O)c2ccc3c(c2)CCN3S(C)(=O)=O)c1`, the max response was -0.802% (inactive).
As to `O=C(Nc1ccc(Cl)c(Cl)c1)N1CC=C(c2ccccc2)CC1`, the max response was 4.38% (inactive).
With `O=C(c1cnn2ccccc12)N1CCc2ccccc21`, the max response was 66.5% (active).
Under `CCc1cc(=O)oc2c(C)c(OCC(=O)N3CC[C@@]4(O)CCCC[C@H]4C3)ccc12` stands -0.987% (inactive).
Regarding `COc1ccc(-c2ocnc2C(=O)Nc2ccc3c(c2)CCC3)cc1`, the max response was -4.1% (inactive).
With `CN(C(=O)CSc1nnc(-c2c[nH]c3ccccc23)o1)C1CCS(=O)(=O)C1` (stereo not given), the max response was 1.22% (inactive).
Turning to `CCNC(=O)COC(=O)/C=C/c1c(C)nn(Cc2cccc(OC)c2)c1Cl`, the max response was -1.93% (inactive).
As to `CC1(C)C(C=C(Cl)Cl)C1C(=O)NC(O)C(=O)c1ccccc1` (stereo not given), the max response was -3.63% (inactive).
The result for `O=C(NCc1ccc(F)cc1)C1CCN(C(=O)Nc2ccc(F)cc2)CC1` reads -0.971% (inactive); that for `O=C(Nc1ccc2c(c1)OCCO2)c1ccoc1`, 35.3% (active).
For the molecule `Cc1ccc2cc(C)c(N3CCN(c4ccc(F)cc4)CC3)nc2c1`, the max response was 10.1% (inactive).
On to `O=C1NC(c2cccc(Cl)c2)Nc2ccccc21` (stereo not given), for which the max response was 16% (active).
Under `CC(=O)c1c(C)[nH]c(C(=O)OCC(=O)NCCC(C)C)c1C` stands -1.49% (inactive); under `COc1cccc(NC(=O)c2ccccc2SC)c1`, 2.56% (inactive).
The result for `Oc1ccc(Cl)cc1/C=N/c1nc2ccccc2[nH]1` reads 23.3% (inactive).
For the molecule `Cc1nc([N+](=O)[O-])cn1CC(=O)Nc1ccc2c(c1)OCO2`, the max response is -2.41% (inactive).
Under `CCn1c(SCc2cccc(C(=O)O)c2)nnc1-c1ccc(Cl)cc1` stands -1.44% (inactive); under `CC(=O)N/N=C(\C)c1ccc(Br)cc1Br`, -2.79% (inactive).
For `COc1ccc(/C=C(\C#N)c2c[nH]c3ccccc23)cc1`, the max response is 47.7% (active).
For the molecule `CCCCCC(O)(CCN1CCCCC1)c1ccccc1` (stereo not given), the max response is -2.5% (inactive).
For `O=C1CCC(C(=O)N2CCN(c3ccccc3Cl)CC2)CN1CC1CCCCC1` (stereo not given), the max response was 9.87% (inactive).
Under `CS(=O)(=O)N(Cc1ccccc1)c1ccc(C(=O)NN=C2CCCCCC2)cc1` stands 0.492% (inactive).
As for `Cc1cccc(C)c1NC(=O)CS(=O)CC(=O)N1CCN(c2ccccc2)CC1` (stereo not given), the max response is -5.35% (inactive).
For `O=C(CCS(=O)(=O)c1cccc2nsnc12)N1CCN(c2ccccc2F)CC1`, the max response was 6.58% (inactive).
Under `COc1ccccc1CC(=O)Nc1ccc(S(=O)(=O)N2CCCC2)cc1` stands -4.23% (inactive).
Consider `CCOc1ccc(C(C)=O)cc1CSc1nnc(-c2ccncc2)n1CCOC`, for which the max response was -6.17% (inactive).
As for `C=C1O[C@@](CO)(n2cnc3c(N)ncnc32)[C@H](O)[C@@H]1O`, the max response is 1.03% (inactive).
For the molecule `CC(NC(=S)Nc1ccccc1)C1COc2ccccc2O1` (stereo not given), the max response was -3.29% (inactive).
Take `CCCc1nnc(NC(=O)c2cccs2)s1`: the max response is 12.8% (active).
Regarding `Nc1nonc1-n1nnc(C(=O)N/N=C/c2cc(Br)ccc2O)c1CSC1=NCCS1`, the max response is -2.34% (inactive).
In the case of `CC1CN(CC(=O)NC(C)c2ccccc2)CC(C)O1` (stereo not given), the max response is -1.49% (inactive).
The result for `CC(C)C(=O)Nc1cccc(NC(=O)c2ccc([N+](=O)[O-])cc2Cl)c1` reads 27.7% (active); that for `CC(Sc1nnc(CNC(=O)c2ccccc2F)n1C)C(=O)Nc1nccs1` (stereo not given), -1.64% (inactive).
The result for `COc1cnc(SCc2ccc(Cl)c(Cl)c2)nc1Cl` reads 2.3% (inactive); that for `CCc1ccc(OCC(=O)NCC(c2ccc(Cl)cc2)N2CCCCC2)cc1` (stereo not given), -2.84% (inactive).
In the case of `COc1ccc(N(CC(=O)Nc2ccc(F)c(F)c2)S(=O)(=O)c2c(C)[nH]c(=O)[nH]c2=O)cc1`, the max response is -1.45% (inactive).
In the case of `O=C(Nc1ccccc1)Nc1ccccc1C(=O)NCc1ccco1`, the max response was 12.3% (active).
Under `O=C(/C=C/c1ccc(F)cc1)NC(=S)NNC(=O)c1cccnc1` stands -1.85% (inactive); under `CCOC(=O)C1CCN(C(=O)CN2C(=O)c3cccnc3Oc3ccc(C)cc32)CC1`, -3.81% (inactive).
For `FC(F)(F)c1cccc(N/N=C/c2ccccc2)c1`, the max response is 41.1% (active).
